Experimental findings from PubChem BioAssay (Tox21) are described below.

Several values for one entry are separate records, joined by “and”; a condition that tells them apart may be missing. Identical values can stand only once. Results filed as inconclusive are left out. Where a call stands in place of a potency, no number is given. Activity calls are given as the source filed them. The call rests on the fitted dose curve.

Test system in the first assay: not listed separately
Kind of assay: qHTS assay to identify small molecule agonists or antagonists of the thyroid stimulating hormone receptor (TSHR) signaling pathway - wild type cell line counter screen (AID 1259384). The following applies: HEK293 wild type, cAMP HTRF counter-screen; series mostly up to 92.4 µM. The essentials:
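Counter screen in untransfected Hek293: compounds (15-point titration, triplicate) plus phosphodiesterase inhibitor Ro20-1724 added after 18 h plating; 30 min RT. Intracellular cAMP via competitive d2/cryptate immunoassay, 1 h incubation.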
As to `N#CCCCCC#N`, the Potency result was “inactive”.
Take `Clc1ccc(C(Cl)(Cl)Cl)cc1`: the Potency entry is “inactive”.
Same read-out and setting: in the case of `O=[N+]([O-])c1ccc(Cl)c([N+](=O)[O-])c1` it was “inactive”; in that of `CCCCOCC1CO1` (configuration not stated), “inactive”.
Still for that read-out and setting: in the case of `O=S(=O)(O)C(F)(F)C(F)(F)C(F)(F)C(F)(F)C(F)(F)C(F)(F)C(F)(F)C(F)(F)F` it was “inactive”; in that of `CNC(=S)S`, “inactive”.
Same read-out and setting: in the case of `CCOP(=S)(OCC)SCn1c(=O)oc2cc(Cl)ccc21` it was “inactive”.
For the compound `C[C@]12CCC(=O)C=C1CC[C@@H]1[C@@H]2CC[C@@]2(C)[C@H]1CC[C@]2(C)O`, the Potency result is “inactive”.
In the case of `Nc1ccc([N+](=O)[O-])cc1N`, the Potency result is “inactive”.
On the same count and under the same terms, in the case of `CCOP(=S)(OCC)SCSC(C)(C)C` it was “inactive”; in that of `C=CC(=O)OCC(CC)(COC(=O)C=C)COC(=O)C=C`, “inactive”.
Same read-out and setting: the same measure for `CCCCC(C#N)(Cn1cncn1)c1ccc(Cl)cc1` (configuration not stated): “inactive”; for `CS(=O)(=O)NC(=O)c1cc(Oc2ccc(C(F)(F)F)cc2Cl)ccc1[N+](=O)[O-]`: “inactive”; for `CC(C)=CC1C(C(=O)OCN2C(=O)C3=C(CCCC3)C2=O)C1(C)C` (configuration not stated): “inactive”.
Take `ClC(Cl)=C(Cl)C(Cl)=C(Cl)Cl`: the Potency entry is “inactive”.
On to `O=C1Nc2ccc(Cl)cc2C(c2ccccc2)=NC1O` (configuration not stated), for which the Potency result was “inactive”.
The same measure, in the same setting: in the case of `COP(=S)(OC)Oc1ccc(S(=O)(=O)N(C)C)cc1` it was “inactive”; in that of `CCCCOCCOC(C)=O`, “inactive”.
On the same count and under the same terms, in the case of `CC(C)(c1ccccc1)c1ccc(O)c(C(C)(C)c2ccccc2)c1` it was “inactive”.
Same read-out and setting: the same measure for `ClCC(Cl)CCl`: “inactive”.
Consider `C[N+](C)(C)C`, for which the Potency result was “inactive”.
As to `CCC(=O)Nc1ccc(Cl)c(Cl)c1`, the Potency result was “inactive”.
With `CC(C)(C#N)N=NC(C)(C)C#N`, the Potency result is “inactive”.
Same read-out and setting: the same measure for `O=[N+]([O-])c1ccc(Nc2ccccc2)cc1`: “inactive”.
Still for that read-out and setting: in the case of `C[C@]12CC[C@H]3[C@@H](CCC4=CC(=O)CC[C@@H]43)[C@@H]1CC[C@@H]2O` it was “inactive”.
Still for that read-out and setting: the same measure for `O=C(O)c1nn(Cc2ccc(Cl)cc2Cl)c2ccccc12`: “inactive”; for `O=NN(c1ccccc1)c1ccccc1`: “inactive”; for `c1ccc(C2CO2)cc1` (configuration not stated): “inactive”.
Turning to `CCC[CH2][Sn]([Cl])([CH2]CCC)[CH2]CCC`, the Potency entry was “inactive”.
On the same count and under the same terms, in the case of `CC1CC(=O)O1` (configuration not stated) it was “inactive”.

For a further assay, the target named is Thyrotropin receptor (Homo sapiens) (UniProt P16473). Kind of assay: qHTS assay to identify small molecule antagonists of the thyroid stimulating hormone receptor (TSHR) signaling pathway (AID 1259385). Further: nearly all actives have a fitted effect of over 20% in size. Further: potency means the concentration at half of the fitted maximal effect. The settings on record: TSHR-HEK293 cAMP HTRF, TSH-stimulated antagonist mode; series mostly up to 92.4 µM. The essentials: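 Antagonist mode: compound-treated TSHR-expressing HEK293 cells were stimulated with 1.5 ng/mL TSH (final) in presence of Ro20-1724 for 30 min at RT. HTRF cAMP detection after 1 h; each compound tested at 15 concentrations, triplicate.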
Chain of Thyrotropin receptor (Homo sapiens) (P16473 whole entry, looked up): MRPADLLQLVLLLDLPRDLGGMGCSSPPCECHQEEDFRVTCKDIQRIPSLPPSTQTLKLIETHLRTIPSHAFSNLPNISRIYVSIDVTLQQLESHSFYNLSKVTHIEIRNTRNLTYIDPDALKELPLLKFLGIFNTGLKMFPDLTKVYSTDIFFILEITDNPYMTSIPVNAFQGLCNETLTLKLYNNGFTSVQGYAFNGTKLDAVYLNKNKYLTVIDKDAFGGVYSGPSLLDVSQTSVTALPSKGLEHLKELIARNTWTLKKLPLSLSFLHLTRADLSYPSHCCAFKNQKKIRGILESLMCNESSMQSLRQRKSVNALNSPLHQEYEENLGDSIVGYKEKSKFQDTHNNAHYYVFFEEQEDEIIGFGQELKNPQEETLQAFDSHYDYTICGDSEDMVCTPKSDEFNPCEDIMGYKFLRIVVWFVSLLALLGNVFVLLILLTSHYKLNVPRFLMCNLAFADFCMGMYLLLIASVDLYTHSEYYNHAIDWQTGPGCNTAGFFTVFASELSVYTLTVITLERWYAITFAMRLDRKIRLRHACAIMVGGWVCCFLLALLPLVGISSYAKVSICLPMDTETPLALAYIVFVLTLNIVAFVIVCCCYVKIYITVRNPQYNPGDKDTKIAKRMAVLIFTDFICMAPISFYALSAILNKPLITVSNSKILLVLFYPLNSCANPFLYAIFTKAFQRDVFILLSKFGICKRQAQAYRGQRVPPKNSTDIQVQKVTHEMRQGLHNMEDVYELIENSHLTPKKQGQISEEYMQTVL
Background: In qHTS, concentration-response curves come from the screen itself.
For the compound `N#CCCCCC#N`, the Potency result is “inactive”.
Same read-out and setting: the same measure for `Clc1ccc(C(Cl)(Cl)Cl)cc1`: “inactive”; for `O=[N+]([O-])c1ccc(Cl)c([N+](=O)[O-])c1`: “inactive”; for `CCCCOCC1CO1` (configuration not stated): “inactive”.
On the same count and under the same terms, in the case of `O=S(=O)(O)C(F)(F)C(F)(F)C(F)(F)C(F)(F)C(F)(F)C(F)(F)C(F)(F)C(F)(F)F` it was “inactive”; in that of `CNC(=S)S`, “inactive”.
`C[C@]12CCC(=O)C=C1CC[C@@H]1[C@@H]2CC[C@@]2(C)[C@H]1CC[C@]2(C)O`: the Potency result was “inactive”.
Same read-out and setting: the same measure for `C=CC(=O)OCC(CC)(COC(=O)C=C)COC(=O)C=C`: “inactive”; for `CCCCC(C#N)(Cn1cncn1)c1ccc(Cl)cc1` (configuration not stated): 60.9 µM (active) and 54.5 µM (active).
On the same count and under the same terms, in the case of `CS(=O)(=O)NC(=O)c1cc(Oc2ccc(C(F)(F)F)cc2Cl)ccc1[N+](=O)[O-]` it was “inactive”; in that of `CC(C)=CC1C(C(=O)OCN2C(=O)C3=C(CCCC3)C2=O)C1(C)C` (configuration not stated), “inactive”; in that of `ClC(Cl)=C(Cl)C(Cl)=C(Cl)Cl`, “inactive”.
Regarding `O=C1Nc2ccc(Cl)cc2C(c2ccccc2)=NC1O` (configuration not stated), the Potency result is “inactive”.
Still for that read-out and setting: the same measure for `COP(=S)(OC)Oc1ccc(S(=O)(=O)N(C)C)cc1`: “inactive”; for `CCCCOCCOC(C)=O`: “inactive”.
On the same count and under the same terms, the same measure for `CC(C)(c1ccccc1)c1ccc(O)c(C(C)(C)c2ccccc2)c1`: “inactive”; for `ClCC(Cl)CCl`: “inactive”; for `C[N+](C)(C)C`: “inactive”.
Still for that read-out and setting: in the case of `CCC(=O)Nc1ccc(Cl)c(Cl)c1` it was “inactive”.
Take `CC(C)(C#N)N=NC(C)(C)C#N`: the Potency entry is “inactive”.
On the same count and under the same terms, the same measure for `O=[N+]([O-])c1ccc(Nc2ccccc2)cc1`: “inactive”; for `C[C@]12CC[C@H]3[C@@H](CCC4=CC(=O)CC[C@@H]43)[C@@H]1CC[C@@H]2O`: “inactive”.
Still for that read-out and setting: the same measure for `O=C(O)c1nn(Cc2ccc(Cl)cc2Cl)c2ccccc12`: “inactive”.
Still for that read-out and setting: in the case of `O=NN(c1ccccc1)c1ccccc1` it was “inactive”.
Consider `c1ccc(C2CO2)cc1` (configuration not stated), for which the Potency result is “inactive”.
As for `CCC[CH2][Sn]([Cl])([CH2]CCC)[CH2]CCC`, the Potency was 12.2 µM (active).
Same read-out and setting: the same measure for `CC1CC(=O)O1` (configuration not stated): “inactive”.
